# Screens as filed in PubChem.
# Only some compounds are listed: those with a hit (about 2.4% of all), similar ones and a draw of the others.
# D2 ag-1 = HTS Assay for Allosteric Agonists of the Human D2 Dopamine Receptor: Primary Screen for Agonists | AID 485358, 2010 | D(2) dopamine receptor (Homo sapiens), P14416 | HEK293 T-REx D2 cells, calcium flux agonist mode | 0.53% of 340,000 active | activation, % at 2 µM;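 active means activation over 3 SD above normal in the single-dose calcium agonist read, cut at about 30% in these data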; further: 0% is about no effect
# Target sequence (P14416 whole entry, looked up): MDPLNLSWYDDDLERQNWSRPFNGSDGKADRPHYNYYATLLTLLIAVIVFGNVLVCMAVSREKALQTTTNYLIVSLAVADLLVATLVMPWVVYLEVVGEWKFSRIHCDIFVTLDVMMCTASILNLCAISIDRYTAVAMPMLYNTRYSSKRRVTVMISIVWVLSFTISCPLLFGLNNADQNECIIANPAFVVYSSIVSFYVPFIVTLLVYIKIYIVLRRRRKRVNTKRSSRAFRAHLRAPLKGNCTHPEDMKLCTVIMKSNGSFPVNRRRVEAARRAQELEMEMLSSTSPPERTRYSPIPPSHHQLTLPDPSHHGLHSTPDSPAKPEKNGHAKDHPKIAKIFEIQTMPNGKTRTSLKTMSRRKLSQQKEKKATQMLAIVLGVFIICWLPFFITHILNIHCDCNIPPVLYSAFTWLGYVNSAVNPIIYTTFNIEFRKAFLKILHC
#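 Tetracycline-induced HEK293 Trex cells with D2 receptor force-coupled to calcium signaling, plated overnight at 30 C and loaded with no-wash calcium dye. Calcium flux read kinetically for 180 s after compound addition; responses flag agonists.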
# D2 PAM-1 = Beta-Arrestin HTS for Positive Allosteric Modulators of the Human D2 Dopamine Receptor: Potentiators; D(2) dopamine receptor (Homo sapiens), P14416; DiscoveRx D2 beta-arrestin cells, luminescence, 90 min; 100% = 57 uM dopamine signal; potentiation, % (no concentration beside the values); 0.23% of 360,000 active; AID 624464, 2012; in the data active means potentiation above about 50%
#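 PathHunter beta-arrestin assay in DiscoveRx D2 cells. Compounds were added with an EC20 of dopamine (50 nM final) for 90 min at 37 deg C. Luminescence was read 1 h after detection reagent, with 57 uM dopamine as the EC100 control.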
# D2 antagonist = HTS Assay for Allosteric Antagonists of the Human D2 Dopamine Receptor: Primary Screen for Antagonists. HEK293 TREx D2 cells, calcium flux, dopamine EC80. D(2) dopamine receptor (Homo sapiens), P14416. AID 485344, 2010. 2% of 340,000 active. inhibition, % at 10 µM; in the data active means inhibition above about 30%; inactive means below that, where a call was filed; further: 0% is about no effect
#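 In this primary screen, negative modulation is detected by tracking calcium flux after an EC80 dopamine challenge in inducible HEK293 T-REx D2 cells preexposed to test compound for 180 s.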
# D2 PAM-2 = HTS Assay for Positive Allosteric Modulators of the Human D2 Dopamine Receptor: Primary Screen for Potentiators | HEK293 T-REx D2, calcium flux, EC20 dopamine potentiation | potentiation, % at 10 µM | 0.34% of 340,000 active;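 active means potentiation over 3 SD above the plate norm, cut at about 30% in these data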; further: 0% is about no effect
#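 Cells plated with tetracycline inducer and held overnight at 30 C; calcium dye loaded 30–90 min at room temperature; baseline taken, compound added and read 180 s; EC20 dopamine then added and read 180 s.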
# B2AR arrestin = qHTS assay of beta-arrestin-biased ligands of beta2-adrenergic receptor; Beta-2 adrenergic receptor (Homo sapiens), P07550; beta-arrestin recruitment to beta2AR, cell-based reporter; Potency, µM (doses to about 46.1 µM), for the others: at the highest dose activation, hits mostly activators; 0.02% of 330,000 active; active means well fitted activation curve with a large enough effect;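 further: potency means the concentration at half of the fitted maximal effect; 0% = DMSO controls and full agonism = EC100 isoproterenol or metaproterenol; nearly all actives have a fitted effect of over 65% in size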
# D2 ag-2 = Beta-Arrestin HTS for Positive Allosteric Modulators of the Human D2 Dopamine Receptor: Agonists; 0.084% of 360,000 active; DiscoveRx PathHunter D2 beta-arrestin, luminescence, 90 min; 100% = 57 uM dopamine signal; D(2) dopamine receptor (Homo sapiens), P14416; activation, % (no concentration beside the values); in the data active means activation above about 40%
#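 DiscoveRx PathHunter D2 beta-arrestin cells (2,100/well) attached overnight, then compound-stimulated 90 min at 37 C in HBSS/10 mM HEPES/0.1% Tween-20 buffer; beta-galactosidase complementation read by luminescence after 1 h at ambient temperature. Dopamine 57 uM final (EC100) as control.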
# * hit, by the source's call; . = not tested or not shown.
SMILES,D2 ag-1,D2 PAM-1,D2 antagonist,D2 PAM-2,B2AR arrestin,D2 ag-2
C#CC1(NC(=O)NCCCC)CCCCC1,0,-7,17,2,-1%,-2
CCC(C)Oc1ccc(/C=C/c2[nH]c(=O)[nH]c(=O)c2[N+](=O)[O-])cc1OC (centres undefined),-1,-4,-6,34*,0%,-5
c1ccc2c(c1)nnn2-c1ncnc2sc3c(c12)CCCC3,1,-7,31*,11,0%,0
CN(C)c1ccc(C(=O)N2CCCC(N3CCN(Cc4ccc5c(c4)OCO5)CC3)C2)cc1 (centres undefined),1,-44,32*,-23,0%,-5
Brc1ccc(Oc2ncc(CN3CCN(c4ccccc4)CC3)s2)cc1,0,-2,-4,-6,0%,45*
Nn1c(SCCOc2ccc(Cl)cc2)nnc1-c1cccnc1,.,-20,.,.,0%,-4
CCCN(CCC)CCCNC(=S)Nc1ccc2nc(N3CCCC3)cc(C)c2c1,4,-17,-20,-4,1%,-3
CCOc1ccc(NC(=O)CCC(=O)NNC(=O)COc2ccccc2C)cc1,-1,0,36*,-4,0%,-5
O=Cc1ccc(OCC(=O)NCC2CCCO2)cc1 (centres undefined),0,-7,30*,-10,0%,-6
Cc1nn(C)c2ncc(C(=O)c3ccccc3O)cc12,0,5,48*,13,1%,-1
CCC1CCCCN1CC(=O)Nc1cc(C)nn1-c1nc(C)cc(C)n1 (centres undefined),0,-5,0,1,35µM*,2
COc1ccc(N2CCN(CC(O)COc3c(OC)cccc3OC)CC2)cc1 (centres undefined),-2,-24,21,-18,0%,-9
Cc1ccc(-n2ncc3c(NC4CCCCCC4)ncnc32)cc1,0,.,.,-1,.,.
Cc1ccc(-c2nn[nH]n2)o1,0,-9,5,10,0%,-2
CN(C(=O)c1ccc(Br)o1)C1CCS(=O)(=O)C1 (centres undefined),0,-1,37*,9,0%,1
Cc1cc(NC(=O)C2C3C(=O)N(CC4CCCO4)C(C(=O)NC(C)(C)C)C34C=CC2(C)O4)no1 (centres undefined),0,4,-2,7,0%,-4
COc1ccccc1N1CCN(C(=O)c2c(C)noc2C)CC1,0,-1,-12,10,0%,4
CCOC(=O)C1CCCN(CC(O)COc2ccccc2C(C)=O)C1 (centres undefined),-1,-14,-9,-22,0%,-1
O=C(Cc1ccccc1)NCCSCc1ccc(Cl)cc1,-1,0,8,-6,0%,-4
Cn1ccc(-c2cc(C(=O)O)c3ccccc3n2)n1,.,-5,.,.,0%,2
N#CCc1ccc(C(=O)c2ccccc2)s1,0,-2,40*,16,0%,4
Cc1ccc(C2C(C(=O)c3cccs3)=C(O)C(=O)N2CCN2CCOCC2)o1 (centres undefined),-2,-10,11,38*,-1%,-4
CC1(C(=O)NS(=O)(=O)C2CC2)CCCN(C(=O)c2ccccc2C(F)(F)F)C1 (centres undefined),.,-4,.,.,.,3
Cc1cccc(N(C(=O)c2sc(C)nc2C)C(C(=O)NCc2ccco2)c2ccccc2)c1 (centres undefined),0,-5,45*,1,0%,-3
